ST2 IL33 inh: inhibitors of human ST2 (IL1RL1) binding to IL-33, primary screen, biochemical, AlphaLISA. Interleukin-1 receptor-like 1 (Homo sapiens), Q01638. AlphaLISA ST2-Fc/biotin-IL-33 interaction, 1 h. inhibition, % for hits at 17 µM. hit rate 2.3% among 78,000; in the data active means inhibition above about 30%
Target sequence (Q01638 whole entry, looked up): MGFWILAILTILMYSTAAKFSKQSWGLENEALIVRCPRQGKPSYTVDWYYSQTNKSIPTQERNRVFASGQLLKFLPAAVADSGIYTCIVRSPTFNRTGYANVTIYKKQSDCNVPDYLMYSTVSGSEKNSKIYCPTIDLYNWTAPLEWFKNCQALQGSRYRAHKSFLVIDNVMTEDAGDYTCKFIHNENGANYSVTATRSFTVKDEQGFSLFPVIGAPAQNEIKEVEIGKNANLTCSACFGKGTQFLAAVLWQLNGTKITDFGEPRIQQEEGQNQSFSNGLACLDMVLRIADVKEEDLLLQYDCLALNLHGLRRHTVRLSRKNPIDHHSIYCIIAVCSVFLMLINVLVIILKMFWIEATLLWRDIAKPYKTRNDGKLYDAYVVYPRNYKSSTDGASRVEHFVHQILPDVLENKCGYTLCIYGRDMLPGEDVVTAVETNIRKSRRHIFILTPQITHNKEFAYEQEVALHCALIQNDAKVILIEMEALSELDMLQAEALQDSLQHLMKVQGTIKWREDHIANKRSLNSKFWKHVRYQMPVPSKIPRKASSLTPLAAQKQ
* marks the source's active call; other numbers are inactive results; i = inactive. This excerpt belongs to a sample that is enriched for hits.

SMILES | ST2 IL33 inh
N#Cc1c2c(c(N3CCN(CCO)CC3)n3c1nc1ccccc13)CCC2 | i
O=C(Nc1cccc(Br)c1)C1c2ccccc2Oc2ccccc21 | i
O=C(Nc1cccc([N+](=O)[O-])c1)c1ccccc1Cl | i
O=C(O)CSC12C[C@H]3C[C@@H](C1)CC(C(=O)O)(C3)C2 | i
COc1ccc(C(=O)Nc2cc(OC)cc(OC)c2)cc1 | i
O=C1CCCC2=C1C(c1ccc(O)cc1)c1c(nc(SCc3ccccc3Cl)[nH]c1=O)N2 (stereo not given) | i
COc1ccccc1N1CCN(C(c2ccccc2)c2n[nH]c(=O)c3ccccc23)CC1 (stereo not given) | i
NNC(=O)C(=O)Nc1nc(-c2ccc(Cl)cc2)cs1 | i
COc1ccc(C(=O)NC[C@H]2O[C@@H](CO)[C@@H](O)[C@H]2N2CCN(c3ccc(F)cc3)CC2)cc1 | i
COc1cc(N2CCC(C(=O)NCc3ccccn3)CC2)ncn1 | i
CC1(C)CC(=O)C2=C(C1)Nc1[nH]c(=O)[nH]c(=O)c1C2c1ccccc1 (stereo not given) | i
COc1cc(/C=C2\C=C(c3ccc(Cl)cc3)OC2=O)cc(I)c1OC | i
NNC(=O)CN1CCN(Cc2ccc3c(c2)OCO3)CC1 | i
CN(C)CC1(O)CCCN(C(=O)Cc2c(F)cccc2Cl)CC1 (stereo not given) | i
CCC1=C(c2ccc(OC)cc2)S(=O)(=O)N(CC(=O)NCc2ccccc2Cl)C1=O | i
Cc1ccn2c(Nc3ccc4c(c3)OCO4)c(-c3ccccn3)nc2c1 | 31%*
c1cc(CN2CCc3[nH]cnc3C2c2ccsc2)n(-c2nccs2)c1 (stereo not given) | i
CC(C)CCNS(=O)(=O)c1ccc2c(c1)C(=O)c1cc(S(=O)(=O)NCCC(C)C)ccc1-2 | 36%*
COc1cccc(OC)c1C(=O)Nc1ccc([N+](=O)[O-])cc1 | i
O=C1c2ccccc2C(=O)C1c1ccccn1 | i
COc1ccccc1CN(C(=O)CNC(=O)c1ccccc1)C1CC1 | i
COc1cc([N+](=O)[O-])ccc1NC(=O)COc1ccc(Br)cc1C | i
CN(C)c1ccc(/C=C2\N=C(c3cccc([N+](=O)[O-])c3)OC2=O)cc1 | i
Ic1ccc(-c2csc(Nc3ccc4c(c3)OCO4)n2)cc1 | i
Cc1cccc(NC(=O)c2ccc([N+](=O)[O-])cc2Cl)c1 | 31%*
SMILES | ST2 IL33 inh
Cc1ccc(O)c(C=Nc2ccc(Br)c3cccnc23)c1 | 97%*
CC1CCCCC1NC(=O)c1cc(=O)[nH]c2ccc(S(=O)(=O)N3CCCC3)cc12 (stereo not given) | i
COc1ccc(NS(=O)(=O)c2ccccc2)cc1 | i
COc1ccc(C=Nc2ccc3oc(-c4ccncc4)nc3c2)cc1Cl | 33%*
O=C(COC(=O)c1cccc(Br)c1)c1ccc(Br)cc1 | i
Cc1ccccc1C1C(C#N)=C(N)OC2=C1C(=O)CC(C)(C)C2 (stereo not given) | i
CCn1c(CCCNC(=O)C(C)(C)C)nc2ccccc21 | i
Cc1c(Br)c([N+](=O)[O-])nn1CCCC(=O)Nc1ccc(C#N)cc1 | i
O=c1[nH]c(SCc2nc3ccccc3[nH]2)nc2ccccc12 | i
CC(C)(C)CC(=O)Nc1ccccc1[N+](=O)[O-] | i
COc1cc(CN2CCN(c3ccccc3C)CC2)cc([N+](=O)[O-])c1O | 89%*
Cc1ccc(C)c(S(=O)(=O)N2CCN(c3nc(C)cc(Nc4ccccc4)n3)CC2)c1 | i
N#Cc1cccc(NC(=O)N[C@H]2[C@H](O)[C@@H](N3CCCC3)[C@@H]3OC[C@H]2O3)c1 | i
CN(C)CC1(O)CCCN(C(=O)c2cc(-c3ccccc3)n(C)n2)CC1 (stereo not given) | i
Cc1cccn2c(=O)c3cc(C(=O)Nc4ccc5c(c4)OCO5)n(C)c3nc12 | i
COc1cc2c(cc1OC)C(C(=O)NCCN(C)C)C(c1ccccc1F)N(C)C2=O (stereo not given) | 32%*
O=C(NCC1CCCO1)c1ccc2c(c1)N(Cc1ccccc1)C(=O)c1ccccc1S2 (stereo not given) | i
Cc1ccc(OCC(=O)Nc2ccccc2C(F)(F)F)c(C)c1 | i
CN1CCN(CC(=O)N2CCCc3c2c(=O)oc2ccc(OCc4ccccc4)cc32)CC1 | 39%*
CCCCC(=O)N1c2ccccc2NC2=C(C(=O)CC(C)(C)C2)C1c1ccc2c(c1)OCO2 (stereo not given) | i
O=C(C[C@@H]1O[C@H](CNC(=O)C2CC2)[C@@H](O)[C@H]1O)NCc1ccc(F)cc1 | i
OCc1ccccc1-c1nnnn1-c1ccccc1 | i
O=S(=O)(c1ccc(F)cc1)N1CCCCCC1 | i
CCn1cc(C(=O)NCCC2=CCCCC2)c(=O)c2cc(S(=O)(=O)N3CCCC3)ccc21 | i
COc1ccccc1S(=O)Cc1ccc(C(=O)NCCCN2CCOCC2)o1 (stereo not given) | i
SMILES | ST2 IL33 inh
COc1ccc(-c2[nH]c3ccccc3c2C(C[N+](=O)[O-])c2ccco2)cc1 (stereo not given) | i
Cc1ccc(N=C2NC(=O)C(Cc3ccccc3)S2)cc1 (stereo not given) | i
O=c1/c(=C/c2ccccc2F)sc2nc3ccccc3n12 | i
O=C(c1cc2c(=O)oc3ccccc3c2s1)N1CCN(Cc2ccccc2)CC1 | i
CCOc1ccc2nc(Nc3nc4c(c(=O)[nH]3)CCC4)nc(C)c2c1 | 31%*
Oc1ccc(SCCCCN2CCCCC2)cc1 | i
Cc1ccc(C2CC(c3cccs3)=NN2S(=O)(=O)c2ccc(C)cc2)cc1 (stereo not given) | 33%*
N#Cc1nc(-c2ccc(F)cc2)oc1NCc1ccco1 | i
O=C(NCC1c2ccccc2CCN1C(=O)Cn1cnc([N+](=O)[O-])n1)C1CCCCC1 (stereo not given) | i
CCc1[nH]c2ccc(CNC(=O)[C@@H]3CCCN3C(C)=O)cc2c1C | i
COc1cccc(NC(=O)N[C@H]2[C@H](O)[C@@H](N3CCN(C(C)=O)CC3)[C@@H]3OC[C@H]2O3)c1 | i
CCc1c(C)sc(NC(=O)c2ccc([N+](=O)[O-])cc2)c1C(N)=O | i
CC1(O)c2ccccc2C(=O)N1Cc1ccccc1 (stereo not given) | i
COc1ccccc1N1CCN([C@@H]2[C@H](O)[C@H](CO)O[C@@H]2CNS(=O)(=O)c2ccc(C)cc2)CC1 | 73%*
CCNc1ncc(C(=O)N2CCN(Cc3ccc(F)cc3)C(=O)C2)cn1 | i
CC(C)(C)CC(=O)N[C@H]1CC(C)(C)[C@@H]2C[C@@](C)(O)CC[C@]12CCC(=O)NCc1cccnc1 | i
O=C1Nc2cc(Cl)c(Cl)cc2N(O)N1c1ccc([N+](=O)[O-])cc1 | i
CCc1cccc(OCCOCCN2CCCC2)c1 | i
Oc1c(C=NCCc2ccccc2)[nH]c2ccc(Br)c(Cl)c12 | 32%*
Cc1cnccc1N1CCCN(Cc2cc(C(C)C)no2)CC1 | i
CCC1Sc2ccccc2N(CC(=O)O)C1=O (stereo not given) | i
CC(=O)Oc1ccc2c(=O)c(Oc3ccccc3)coc2c1C | i
O=C(NC[C@H]1O[C@@H](CO)[C@@H](O)[C@H]1N1CCN(c2ccccc2)CC1)N1CCOCC1 | i
Cc1nc(C)c(C(=O)N2CC[C@H](CO)[C@H](O)C2)s1 | i
CCN1C(=Nc2cccnc2)SCC1(O)c1ccccc1 (stereo not given) | 33%*
COc1ccc(CCNC(C)=O)cc1 | i
Cc1nc2ccccc2c2c1C(=O)N(C(C)Cc1ccccc1)C2=O (stereo not given) | 34%*
CN1c2ccccc2N(C)C1c1ccc2c(c1)OCO2 | i
Cc1cc(NCCN2CCOCC2)n2c(nc3ccccc32)c1C#N | i
COc1ccc(C(=O)Nc2sc3c(c2C(N)=O)CCCC3)cc1[N+](=O)[O-] | 31%*
